# POLB inh: inhibitors of human DNA polymerase beta; P06746; Pol beta primer extension/strand displacement, fluorescence kinetic; Potency, µM (doses to about 114 µM), inactives show at the highest dose activity change, negative = inhibition, most hits filed as inhibitors; 340,000 compounds, 1.3% hits; AID 485314; also: potency is read from the fitted curve at half-maximal effect; % is scaled to controls: 0 for no effect and ±100 for the full control effect
#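 Preincubation: enzyme (10 nM) with compound, 15 min, RT. Reaction: substrate added to 50 nM final. Reads: 0 and 10 min. Analysis: normalized, Hill fit.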
# FEN1 inh: blocks human flap endonuclease 1 | Recombinant FEN1 flap cleavage, fluorescence, 15 min | Potency, µM (titrated, usually from 114 µM), inactives show at the top dose activity change, negative = inhibition, hits mostly inhibitors | 390,000 compounds, 0.35% hits; also: potency is read from the fitted curve at half-maximal effect; % is scaled to controls: 0 for no effect and ±100 for the full control effect; nearly all actives have a fitted effect of over 65% in size
#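 Nuclease activity of 10 nM FEN1 was measured after 15 min of room-temperature exposure to titrated compounds, by adding 50 nM flap substrate and reading plates at 0 and 15 min.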
# POLI inh: inhibitors of human DNA polymerase iota; Q9UNA4; Pol iota fluorescent replication assay, 10 min; Potency, µM (highest dose often 115 µM), inactives show top-dose activity, negative = inhibition, hits mostly inhibitors; 390,000 compounds, 1% hits; AID 588590; also: potency is read from the fitted curve at half-maximal effect
# Target sequence (Q9UNA4 whole entry, looked up): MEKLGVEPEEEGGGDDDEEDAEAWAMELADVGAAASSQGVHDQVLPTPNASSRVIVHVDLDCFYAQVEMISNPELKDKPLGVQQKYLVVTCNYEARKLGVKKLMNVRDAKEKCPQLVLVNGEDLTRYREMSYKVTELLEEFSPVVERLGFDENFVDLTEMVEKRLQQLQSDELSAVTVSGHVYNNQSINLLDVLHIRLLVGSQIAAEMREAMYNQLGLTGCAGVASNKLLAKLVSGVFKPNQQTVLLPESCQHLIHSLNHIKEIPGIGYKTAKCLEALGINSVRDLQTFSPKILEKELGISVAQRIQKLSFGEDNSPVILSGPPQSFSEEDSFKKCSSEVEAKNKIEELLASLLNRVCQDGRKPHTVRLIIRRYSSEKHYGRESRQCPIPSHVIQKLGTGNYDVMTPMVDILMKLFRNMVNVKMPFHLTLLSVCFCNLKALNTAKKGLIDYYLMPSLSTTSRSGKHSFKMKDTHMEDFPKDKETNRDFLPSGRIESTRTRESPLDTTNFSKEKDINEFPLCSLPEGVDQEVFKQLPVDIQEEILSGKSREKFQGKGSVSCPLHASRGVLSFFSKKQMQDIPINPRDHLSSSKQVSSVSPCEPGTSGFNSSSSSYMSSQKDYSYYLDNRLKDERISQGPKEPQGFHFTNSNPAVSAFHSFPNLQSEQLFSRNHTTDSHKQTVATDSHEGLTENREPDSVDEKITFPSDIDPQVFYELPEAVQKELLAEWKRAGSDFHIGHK
#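 Pol iota at 10 nM preincubated 15 min with compounds at room temperature; reaction started with fluorescent substrate, 50 nM final. Fluorescence read kinetically at 0 and 10 min; buffer-only wells as negative control.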
# Pol kappa inh-1: DNA polymerase kappa (human) inhibition | purified Pol kappa, fluorescent DNA synthesis assay, 10 min | 400,000 compounds, 0.53% hits | AID 588579 | Potency, µM (highest dose often 107 µM), for the others: at the top dose activity, negative = inhibition, actives largely listed as inhibitors; also: potency is read from the fitted curve at half-maximal effect; % is scaled to controls: 0 for no effect and ±100 for the full control effect
#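 Kinetic fluorescence screen: compound preincubated 15 min RT with 10 nM enzyme; 50 nM substrate (final) initiates; reads at 0/10 min.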
# Pol eta inh-1: inhibitors of human DNA polymerase eta; Q9Y253; recombinant Pol eta, fluorescent DNA replication assay; Potency, µM (series often up to 114 µM), without a hit: at the top dose activity change, negative = inhibition, usual class: inhibitors; 390,000 compounds, 1.2% hits; also: potency is read from the fitted curve at half-maximal effect; % is scaled to controls: 0 for no effect and ±100 for the full control effect
#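 Pol eta at 10 nM preincubated with compounds 15 min at room temperature; reaction started with fluorescent substrate (50 nM final) and read kinetically at 0 and 10 min.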
# WRN inhibitor: WRN helicase (human) inhibition; 360,000 compounds, 0.46% hits; Potency, µM (doses to about 114 µM), for inactives: at the highest dose activity change, negative = inhibition, usual class: inhibitors; WRN helicase unwinding, fluorescent forked duplex, kinetic; also: potency is read from the fitted curve at half-maximal effect; % is scaled to controls: 0 for no effect and ±100 for the full control effect; nearly all actives have a fitted effect of over 55% in size
#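 Kinetic red-fluorescence monitoring (525/598 nm) tracks WRN helicase activity after 100 nM fluorophore-quencher forked duplex and 2 mM ATP are added to 20 nM enzyme pretreated 15 min at room temperature with compound.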
# GALK inh confirm: confirmation of human galactokinase (GALK) inhibitors; shares compounds with Pol eta inh-1; purified GALK, Kinase-Glo ATP depletion luminescence; Potency, µM (titrated, usually from 115 µM), without a hit: at the top dose activity, negative = inhibition, actives largely listed as inhibitors; 150 compounds, 70% hits; AID 2015
# Redox cycling: generates H2O2 by redox cycling, flagging GALK artifacts; AID 2035; shares compounds with Pol eta inh-1; Phenol red-HRP H2O2 redox cycling, absorbance 600 nm; Potency, µM (top dose mostly 115 µM), for inactives: at the top dose activity change, negative = H2O2 signal, most hits filed as inhibitors; 150 compounds, 40% hits
# HEK293 viability: reduces HEK-293 cell viability in GALK counter-screen; shares compounds with Pol eta inh-1; HEK-293 viability, ATP luminescence (CellTiter-Glo), 24/48 h; AID 2547; 170 compounds, 10% hits; Potency, µM (highest dose often 46.1 µM), inactives show at the top dose activity change, negative = cytotoxicity, usual class: inhibitors; also: potency is read from the fitted curve at half-maximal effect; % is scaled to controls: 0 for no effect and ±100 for the full control effect
# Pol kappa inh-2: confirmation of human DNA polymerase kappa inhibitors; shares compounds with Pol eta inh-1; purified Pol-kappa, fluorescent strand-displacement substrate; Potency, µM, usual class: inhibitors; 920 compounds, 76% hits; also: potency is read from the fitted curve at half-maximal effect
# Pol eta inh-2: Pol eta (human) inhibition, cherry-pick confirmation. 2,600 compounds, 64% hits. Potency, µM, actives largely listed as inhibitors. Pol eta primer extension, TAMRA/BHQ fluorescence, 10 min. shares compounds with Pol eta inh-1; also: potency is read from the fitted curve at half-maximal effect
# An asterisk follows results filed as active; ? = inconclusive; . = no result shown; [ ] = another dose, or the depositor's remark. Shown are actives, neighbours in structure and some others; about 2.4% of the full set was active somewhere. Calls follow the shape of the dose curve; as a rule, active = well fitted curve in the direction sought with a large enough effect; inconclusive = small, poorly fitted or top-dose-only effect, or another doubt; inactive = no such curve, though single readings can be large; an effect the other way counts as inactive or inconclusive.
SMILES,POLB inh,FEN1 inh,POLI inh,Pol kappa inh-1,Pol eta inh-1,WRN inhibitor,Pol eta inh-2,others
COc1ccc(-n2c(=O)c3c(c4cc(OC)ccc4n3C)n(Cc3c(F)cccc3Cl)c2=O)cc1,18.7%,-1.2%,21.3%,1.1%,-1.9%,.,.,
N#Cc1ccsc1NC(=O)COC(=O)C1=NNC(=O)CC1,.,?,14.1µM*,?,20µM*,?,75.7*,
CC(/C=C1\SC(=S)N(NS(=O)(=O)c2ccc(C)cc2)C1=O)=C\c1ccccc1,39.8µM*,?,?,-14.0%,39.8µM*,?,?,
COc1cc2c(C(=O)N3CCN(c4cc(Cl)ccc4C)CC3)cn(CC(C)C)c(=O)c2cc1OC,13.8%,-7.4%,?,0.3%,-1.9%,.,.,
O=C1CCC2=C1C1(CCCC1)N=C(Nc1nc3ccccc3o1)N2,.,.,.,.,.,.,.,HEK293 viability=-17.3%
COc1ccc(S(=O)(=O)CC(=O)c2cc3cc(Br)ccc3oc2=O)cc1,10µM*,?,12.6µM*,?,28.2µM*,?,?,
COc1ccc(-n2c(=O)c3ccccc3n(Cc3ccc(F)cc3Cl)c2=O)cc1OC,5.3%,17.8%,2.5%,-2.4%,-16.6%,.,.,
CC(=O)Nc1ccc(OCc2cccc(-c3nc4ccccc4c(=O)n3Cc3ccco3)c2)cc1,.,.,.,.,.,.,?,
COc1ccccc1CNC(=O)CSc1ccsc1[N+](=O)[O-],?,37.9%,?,-15.6%,-5.3%,-7.0%,.,
Cc1ccccc1Nc1c(-c2ccc(Cl)cc2)nc2c(C)cccn12,-1.4%,-4.5%,-0.5%,4.8%,2.6%,.,.,
CSc1ccc(CCNC(=O)NCc2noc3ccccc23)cc1,38.5%,-11.6%,6.7%,-5.5%,-12.4%,.,.,
COC(=O)c1cc(Cl)ccc1NC(=O)CSc1ncc(S(=O)(=O)c2ccc(Br)cc2)c(=O)[nH]1,44.7µM*,?,?,?,89.1µM*,.,?,Pol kappa inh-2=42.3*
COC(=O)c1ccc(C(c2c(C)[nH][nH]c2=O)c2c(C)[nH][nH]c2=O)cc1,31.0%,11.5%,-12.7%,4.1%,-15.0%,3.5%,.,
Cc1ccc(CSC2=Nc3ccccc3C3=NC(CCC(=O)NCc4ccco4)C(=O)N23)cc1 (stereo not drawn),0.7%,-7.5%,26.8%,-10.2%,7.3%,0.8%,.,
CCCN(CCC)C(=O)Cn1c(=O)n(-c2ccccc2)c(=O)c2c3c(sc21)CCCC3,-7.1%,-6.0%,20.8%,7.1%,-16.5%,.,.,
O=C(c1cc(C(F)(F)F)cc(C(F)(F)F)c1)N1CCC2(CCN(Cc3nccs3)CC2)CC1,.,.,.,-16.5%[60.1 µM],.,.,.,
O=C(N/N=C/c1ccncc1)c1cccc(NC(=O)c2ccc(Cl)cc2)c1,44.7µM*,?,?,-9.5%[60.1 µM],-28.6%,-9.4%[11.6 µM],.,Pol kappa inh-2=?
CN(C)c1ccc(NC(=O)CSCc2nc3c(nnn3Cc3ccc(F)cc3)c(=O)[nH]2)cc1,28.2µM*,-0.7%,28.2µM*,?,50.1µM*,-31.7%[57.1 µM],?,
COc1ccc2c(c1OC)C(=O)OC2Nc1nc(-c2cc3cc(Br)ccc3oc2=O)cs1 (stereo not drawn),?,-11.9%,?,-19.6%,-9.9%,-13.2%[11.6 µM],?,
Cc1cccc(NC(=O)CSc2nc(C)cc(C)c2C(=O)Nc2ccc(Cl)cc2)c1,-1.4%,0.2%,21.5%,-7.4%,-16.8%,.,.,
Cc1ccc(N2NC(=O)/C(=C/c3ccc(-c4ccc(Cl)c(C(=O)O)c4)o3)C2=O)cc1,31.6µM*,2.0%,?,?,22.4µM*,?,60.1*,
CCCCN(C)S(=O)(=O)c1cc(-c2cc(C)no2)ccc1C,17.8%,-14.4%,1.0%,7.0%,-7.9%,.,.,
COC(=O)[C@@H]1OC(c2ccccc2)O[C@H]1C(=O)OC,.,.,.,19.4%[60.1 µM],.,.,.,
O=C(CSc1nc(-c2ccccc2)nc2cc(=O)[nH]n12)Nc1ccccc1,?,-8.7%,?,-9.0%[60.1 µM],-1.9%,.,.,
O=C1CCCC2=C1C1(CCC1)N=C(Nc1nc3ccccc3o1)N2,.,.,.,.,.,.,.,HEK293 viability=-1.0%
SMILES,POLB inh,FEN1 inh,POLI inh,Pol kappa inh-1,Pol eta inh-1,WRN inhibitor,Pol eta inh-2,others
Cc1cccc(C)c1NC(=O)COC(=O)c1ccccc1[N+](=O)[O-],44.7%,-10.6%,27.3%,-9.0%,-5.3%,-7.5%,.,
CC(=O)Nc1ccc(S(=O)(=O)Nc2ncccn2)cc1,0.4%,-15.9%,17.9%,7.5%,-5.7%,2.4%,.,
O=C1/C(=C\c2ccccn2)SC(=S)N1c1ccc(S(=O)(=O)Nc2nccs2)cc1,?,?,?,?,17.8µM*,?,84.9*,
Cc1cccc(NC(=O)c2ccc(CNS(=O)(=O)c3ccc4c(c3)C(C)(C)C(=O)N4C)cc2)c1,-16.3%,-2.4%,0.5%,-16.5%,-12.5%,.,.,
Cc1ccc(S(=O)(=O)NN2C(=O)/C(=C\c3ccc(Cl)cc3)SC2=S)cc1,-17.5%,?,?,-8.9%,39.8µM*,?,23.9*,
CC(=C/c1ccco1)/C=N/NC(=O)Cc1cccn1C,9.5%,12.2%,56.2µM*,?,?,-12.9%[11.6 µM],.,Pol kappa inh-2=42.3*
Cc1ccc(NC(=O)c2c(NC(=O)C(F)(F)F)sc3c2CCCCC3)cc1,?,?,?,?,50.1µM*,.,?,
CCN(CC)c1ccc(/C=C2/SC(=O)N(C(C)C)C2=O)o1,-0.7%,-26.6%,-6.4%,1.4%,-26.7%,-20.9%,.,
Cc1ccc(Cl)cc1N1CCN(C(=O)c2ccc(C)c(-n3c(C)nc4cccnc43)c2)CC1,0.1%,-1.4%,18.3%,-20.9%,-17.9%,.,.,
Cc1c(C(=O)Nc2ccc(S(=O)(=O)Nc3ncccn3)cc2)oc2ccccc12,.,-14.8%,?,?,28.2µM*,-9.4%,42.6*,

# Bioassay records deposited in PubChem BioAssay by National Center for Advancing Translational Sciences (NCATS).
